L3MBTL1 inh – L3MBTL1 (human) inhibition | Q9Y468 | AID 485360 | AlphaScreen L3MBTL1–H3K9me1 peptide binding | Potency, µM (doses to about 57.1 µM), for inactives: top-dose activity, negative = inhibition, usual class: inhibitors | 230,000 tested, 0.66% active; also: % is scaled to controls: 0 for no effect and ±100 for the full control effect; nearly all actives have a fitted effect of over 60% in size
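L3MBTL1 50 nM + b-AHA-H3(1-15)K9me1 75 nM, 30 min RT; compound added, 30 min RT; streptavidin donor/Ni-chelate acceptor beads 10 ug/mL each final, 30 min RT dark; AlphaScreen read.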
BAZ2B block – BAZ2B (human) inhibition | 360,000 tested, 4.4% active | Q9UIF8 | AID 504333 | Potency, µM (titrated, usually from 114 µM), for inactives: top-dose activity change, negative = inhibition, usual class: inhibitors | AlphaScreen BAZ2B-H3K14Ac peptide displacement; also: % is scaled to controls: 0 for no effect and ±100 for the full control effect; nearly all actives have a fitted effect of over 60% in size
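AlphaScreen displacement of biotin-H3(5-23)K14Ac peptide (50 nM final) from BAZ2B (50 nM final) in PBS pH 7.4, 0.01% Tween-20; complex preformed 30 min RT, then compounds (top 110 uM) 30 min RT, beads 20 min dark.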
Sfp PPTase inh – blocks B. subtilis Sfp PPTase activity | AID 1490 | Biochemical Sfp PPTase activity, qHTS | Potency, µM, for the others: largest response in the series, negative = inhibition, most hits filed as inhibitors | 310,000 tested, 3.5% active;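 also: the enzyme is Sfp with the accession as filed and its product quenches rhodamine fluorescence; 0% = enzyme reaction without inhibitor and -100% = no enzyme wells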
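Fluorescence-quenching assay with 15 nM Sfp, 5 uM rhodamine-CoA and 12.5 uM BHQ-2-labelled ybbR peptide in pH 7.6 Hepes/MgCl2 buffer. Enzyme was pre-incubated with compound for 15 min at room temperature. Rate was taken from the 30-min fluorescence change (525/598 nm).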
G9a inh – G9a (human) methyltransferase inhibition; 350,000 tested, 8.8% active; Potency, µM (titrated, usually from 102 µM), for inactives: at the highest dose activity, negative = inhibition, hits mostly inhibitors; G9a H3K9 monomethylation, AlphaScreen, 2 h; Q96KQ7; AID 504332; also: % is scaled to controls: 0 for no effect and ±100 for the full control effect; nearly all actives have a fitted effect of over 75% in size
Target sequence (Q96KQ7 913-1193 limits assumed): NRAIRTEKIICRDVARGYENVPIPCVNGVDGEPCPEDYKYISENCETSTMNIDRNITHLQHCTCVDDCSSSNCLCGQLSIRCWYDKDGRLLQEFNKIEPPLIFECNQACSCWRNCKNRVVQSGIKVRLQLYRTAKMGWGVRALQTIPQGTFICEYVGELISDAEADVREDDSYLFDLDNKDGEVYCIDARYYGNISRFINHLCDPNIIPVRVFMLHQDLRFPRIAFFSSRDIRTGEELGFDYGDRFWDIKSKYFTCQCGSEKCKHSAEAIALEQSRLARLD
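AlphaScreen read-out: biotin-H3K9 peptide (500 nM) methylation by 20 nM enzyme with 20 uM SAM, 2 h at room temperature after 15 min compound preincubation; anti-monomethyl H3K9 antibody plus donor/acceptor beads, 10 min dark.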
HP1b binding inh – blocks HP1-beta chromodomain binding to methylated histone tails; AlphaScreen HP1-beta / biotin-H3K9me3 peptide binding; AID 540317; Potency, µM (titrated, usually from 114 µM), for inactives: at the top dose activity change, negative = inhibition, actives largely listed as inhibitors; 390,000 tested, 0.56% active; also: nearly all actives have a fitted effect of over 70% in size
Target sequence (P83916 whole entry, looked up): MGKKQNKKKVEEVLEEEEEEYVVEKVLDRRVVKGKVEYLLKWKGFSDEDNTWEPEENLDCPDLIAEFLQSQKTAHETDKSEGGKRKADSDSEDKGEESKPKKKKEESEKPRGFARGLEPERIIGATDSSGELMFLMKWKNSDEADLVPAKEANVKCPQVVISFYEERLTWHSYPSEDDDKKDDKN
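HP1-beta protein (50 nM final) preincubated 30 min at room temperature with biotinylated H3(1-18)K9me3 peptide (50 nM) in PBS pH 7.4, 0.01% Tween-20, then compound added for 30 min. AlphaScreen streptavidin donor/nickel chelate acceptor beads (10 ug/mL final), 30 min dark, luminescence read.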
JMJD2A Tudor – JMJD2A Tudor domain (human) inhibition | Potency, µM (top dose mostly 114 µM), without a hit: at the highest dose activity change, negative = inhibition, actives largely listed as inhibitors | 390,000 tested, 4.4% active | AlphaScreen JMJD2A-Tudor / H3K4me3 peptide binding; also: % is scaled to controls: 0 for no effect and ±100 for the full control effect; nearly all actives have a fitted effect of over 50% in size
Starred values were filed as active, the others as inactive; ! = not active in a repeat; [ ] = another dose, or the depositor's remark. An excerpt weighted towards active compounds, which were near 12% of everything screened. Calls follow the shape of the dose curve; as a rule, active = well fitted curve in the direction sought with a large enough effect; inconclusive = small, poorly fitted or top-dose-only effect, or another doubt; inactive = no such curve, though single readings can be large; an effect the other way counts as inactive or inconclusive. Potency is read from the fitted curve at half-maximal effect.

What do the screens show for `O=C(CSc1nc2ccccc2n1CC(=O)Nc1ccc(F)cc1F)Nc1ccc(F)cc1`?
BAZ2B block: -2%; G9a inh: 9%[12.7 µM]; HP1b binding inh: 25%; JMJD2A Tudor: 11%

What do the screens show for `CC1CCc2c(sc(NC(=O)CSc3ncn[nH]3)c2C#N)C1` (stereo not drawn)?
L3MBTL1 inh: 1%; BAZ2B block: -7%; Sfp PPTase inh: 5%; G9a inh: 12%[59 µM]; HP1b binding inh: 45%; JMJD2A Tudor: -8%

What do the screens show for `COc1ccc(S(=O)(=O)NC2CCCCC2)cc1-n1cnnn1`?
L3MBTL1 inh: 5%; BAZ2B block: -25%; Sfp PPTase inh: 8%; G9a inh: -3%; HP1b binding inh: -5%; JMJD2A Tudor: 79µM*

How did Cc1occc1C(=O)NCc1nc(-c2ccccc2)no1 do in these assays?
BAZ2B block: -9%; Sfp PPTase inh: 15%; G9a inh: 10%; HP1b binding inh: 8%; JMJD2A Tudor: -5%

How did CCOC(=O)Nc1ccc2c(CN3CCC(C(=O)OC)CC3)cc(=O)oc2c1 do in these assays?
BAZ2B block: -2%; Sfp PPTase inh: 8%; G9a inh: -29%; HP1b binding inh: 35%; JMJD2A Tudor: -3%

How did Cc1ccc(S(=O)(=O)N(C)c2ccc(OC(=O)c3cccs3)cc2)cc1 do in these assays?
L3MBTL1 inh: 9%; HP1b binding inh: 35%; JMJD2A Tudor: 21%

How did Cc1cccc(Nc2nnc(SCC(=O)c3ccc(O)cc3O)s2)c1 do in these assays?
BAZ2B block: -5%; Sfp PPTase inh: -7%; G9a inh: 45µM*; HP1b binding inh: 38%; JMJD2A Tudor: -27%

Results for O=C(c1ccccc1)c1ccc(OCC(O)CNCc2ccc(Cl)cc2)cc1 (stereo not drawn) ?
BAZ2B block: 56µM*; Sfp PPTase inh: 79µM*; G9a inh: inconclusive; HP1b binding inh: inconclusive; JMJD2A Tudor: 20µM*

Results for Cc1ccc(S(=O)(=O)Nc2cccc3cccnc23)c([N+](=O)[O-])c1 ?
BAZ2B block: 45µM*; Sfp PPTase inh: 14%; G9a inh: 6%; HP1b binding inh: -7%; JMJD2A Tudor: inconclusive

Results for O=C(CN1CCOc2ccccc21)NCc1ccc(F)cc1 ?
L3MBTL1 inh: -1%; BAZ2B block: -9%; Sfp PPTase inh: 8%; G9a inh: inconclusive; HP1b binding inh: 44%; JMJD2A Tudor: -13%

How did Cc1cccc(N2CCN(S(=O)(=O)c3ccc(-c4coc(C)n4)cc3)CC2C)c1 (stereo not drawn) do in these assays?
BAZ2B block: inconclusive; Sfp PPTase inh: 2%; G9a inh: 25µM*; HP1b binding inh: -1%; JMJD2A Tudor: -26%

How did CC(=O)Nc1ccc(Nc2nc3ccccc3nc2NS(=O)(=O)c2ccc(Cl)c([N+](=O)[O-])c2)cc1 do in these assays?
HP1b binding inh: -23%; JMJD2A Tudor: inconclusive

How did CNc1nc2c(c(=O)n(C)c(=O)n2C)n1CC(O)COc1ccc(OC)cc1 (stereo not drawn) do in these assays?
BAZ2B block: inconclusive; G9a inh: -24%[59 µM]; HP1b binding inh: 12%; JMJD2A Tudor: -25%

What do the screens show for `O=C(c1ccc2c(c1)OCO2)N(Cc1ccco1)C1(C(=O)NC2CCCCC2)CCCCC1`?
BAZ2B block: -6%; Sfp PPTase inh: -9%; G9a inh: 79µM*; HP1b binding inh: -10%; JMJD2A Tudor: -22%

How did COc1cccc(NC(=S)N2CCn3cccc3C2c2cccnc2)c1 (stereo not drawn) do in these assays?
L3MBTL1 inh: -13%; BAZ2B block: 50µM*; Sfp PPTase inh: 9%; G9a inh: 28µM*; HP1b binding inh: -6%; JMJD2A Tudor: -20%

Results for CCCCc1ccc(-n2c(Cc3cccs3)n[nH]c2=S)cc1 ?
L3MBTL1 inh: -13%; BAZ2B block: inconclusive; Sfp PPTase inh: -10%; G9a inh: 1.8µM*; HP1b binding inh: -19%; JMJD2A Tudor: inconclusive

How did O=C(C[n+]1cc(Br)cc(Br)c1)c1ccc(-c2ccccc2)cc1 do in these assays?
BAZ2B block: inconclusive; Sfp PPTase inh: -4%; G9a inh: 25µM*; HP1b binding inh: 17%; JMJD2A Tudor: inconclusive

What do the screens show for `COc1ccc(NC(=O)CCC(=O)c2cccs2)cc1Cl`?
BAZ2B block: 7%; Sfp PPTase inh: 5%; G9a inh: -1%; HP1b binding inh: 58%; JMJD2A Tudor: -8%

Results for CC(/C=C1\SC(=S)N(CCCC(=O)Nc2ccc(C(=O)O)c(O)c2)C1=O)=C\c1ccccc1 ?
L3MBTL1 inh: 40µM*; BAZ2B block: inconclusive; Sfp PPTase inh: inconclusive; G9a inh: inconclusive; HP1b binding inh: inconclusive; JMJD2A Tudor: 40µM*

How did C[n+]1cc2c3c(ccc2c2ccc4cc5c(cc4c21)OCO5)OCO3 do in these assays?
Sfp PPTase inh: 8.9µM*!; G9a inh: 1.9µM*; HP1b binding inh: -18%; JMJD2A Tudor: 89µM*

How did CN(C)C(=S)NCc1ccccc1 do in these assays?
L3MBTL1 inh: -1%; BAZ2B block: 3%; Sfp PPTase inh: -6%; HP1b binding inh: -5%; JMJD2A Tudor: 25µM*

How did Cc1ccc2c(c1)Sc1c(ccc3ccccc13)N2 do in these assays?
L3MBTL1 inh: -23%; BAZ2B block: 40µM*; Sfp PPTase inh: -13%; G9a inh: inconclusive; HP1b binding inh: inconclusive; JMJD2A Tudor: inconclusive

Results for Fc1ccc(-[n+]2nc(Nc3ccccc3)sc2-c2c(Cl)cccc2Cl)cc1 ?
L3MBTL1 inh: inconclusive; BAZ2B block: 40µM*; Sfp PPTase inh: inconclusive; HP1b binding inh: inconclusive; JMJD2A Tudor: 35µM*

What do the screens show for `CC(C)C(OC(=O)c1cccs1)C(=O)NCc1ccccc1` (stereo not drawn)?
L3MBTL1 inh: -3%; BAZ2B block: -3%; Sfp PPTase inh: 25%; G9a inh: -7%; HP1b binding inh: 28%; JMJD2A Tudor: -5%

Results for Cc1cc(-c2csc(N)n2)c(C)n1CCc1ccccc1 ?
BAZ2B block: 45µM*; Sfp PPTase inh: 45µM*; G9a inh: inconclusive; HP1b binding inh: -18%; JMJD2A Tudor: 45µM*

How did O=C(NCc1cccnc1)c1ccc(-c2ccc(Cl)cc2)o1 do in these assays?
L3MBTL1 inh: -24%; BAZ2B block: -21%; Sfp PPTase inh: 6%; G9a inh: inconclusive; HP1b binding inh: 30%; JMJD2A Tudor: -23%

How did CCOc1cccc(/C=N/N2CCN(c3ccc(Cl)cc3)CC2)c1O do in these assays?
BAZ2B block: inconclusive; Sfp PPTase inh: 5%; G9a inh: -31%; HP1b binding inh: 5%; JMJD2A Tudor: -29%

Results for c1cc2c3c(cccc3c1)NC1(CCCCCC1)N2 ?
L3MBTL1 inh: -4%; BAZ2B block: -35%; Sfp PPTase inh: 9%; G9a inh: 4.5µM*; HP1b binding inh: -2%; JMJD2A Tudor: -9%[57.1 µM]

What do the screens show for `O=C(Nc1ccc2oc(-c3cccc(F)c3)nc2c1)c1ccc2ccccc2c1`?
BAZ2B block: 5%; G9a inh: inconclusive; HP1b binding inh: 20%; JMJD2A Tudor: 0%

Results for CCOC(=O)c1c(NC(=O)COC)sc2c1CCCC2 ?
L3MBTL1 inh: 6%[11.4 µM]; BAZ2B block: 8%; Sfp PPTase inh: 7%; G9a inh: 6%[12.7 µM]; HP1b binding inh: 27%; JMJD2A Tudor: -16%
